Only some compounds are listed: those with a hit (about 4% of all), similar ones and a draw of the others.
Measles CPE: compounds protecting cells from measles virus cytopathic effect, primary screen, measles RdRp inhibitor project, single point, MLSMR library, absorbance | Measles virus-infected cells, CPE protection | protection (pct of control), % at 4 µM | 140,000 compounds, 1.5% hits; in the data active = protection mostly above about 24%, no sharp cut-off; inactive = mostly below about 26%
HSV replic up: enhancers of HSV replication in host cells, fold increase, host cell viability. HSV replication augmentation in cells. maximum fold increase. 220,000 compounds, 0.005% hits; in the data active = maximum fold increase above about 1.5; inconclusive = no clear call, values can overlap the other calls; tested in PC3 cells
Arbovirus anti: antivirals against arbovirus infection, primary screen, cell-based, full library, 10K replicate subset; arbovirus infection cell-based antiviral screen; inhibition, % at 10 µM; 200,000 compounds, 0.37% hits; AID 1251, 2008; in the data active = inhibition above about 30%
KCC2 mod: KCC2 cotransporter modulators, thallium flux, primary screen, cell-based, HEK293 KCC2, FluoZin-2 fluorescence, MLSMR | AID 1456, 2008 | B-score of Tl+ flux slope (higher = more flux/activation; lower = inhibition) at 10 µM | Solute carrier family 12 member 5 (Homo sapiens), Q9H2X9 | KCC2 cells, thallium flux FluoZin-2 fluorescence | 190,000 compounds, 2.2% hits;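 active = thallium flux slope and its plate-corrected score both differing from the plate sample mean at a set confidence after two filtering rounds, in either direction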;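 note: slope of fluorescence scaled to starting intensity during 10 to 20 s after thallium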
ROMK primary: ROMK potassium channel modulators, primary screen, cell-based, thallium flux, MLSMR library | Tet-inducible ROMK, thallium flux fluorescence; actives lie on both sides | B-score at 10 µM | AID 1918, 2009 | 130,000 compounds, 2% hits | ATP-sensitive inward rectifier potassium channel 1 (Homo sapiens), P48048;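 active = signal ratio slope over the read window, or its plate-corrected B-score, at least 3 SD from the plate mean, either direction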;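 note: B-score of the F/F0 ratio slope over 7 to 12 s after thallium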
Target sequence (P48048 whole entry, looked up): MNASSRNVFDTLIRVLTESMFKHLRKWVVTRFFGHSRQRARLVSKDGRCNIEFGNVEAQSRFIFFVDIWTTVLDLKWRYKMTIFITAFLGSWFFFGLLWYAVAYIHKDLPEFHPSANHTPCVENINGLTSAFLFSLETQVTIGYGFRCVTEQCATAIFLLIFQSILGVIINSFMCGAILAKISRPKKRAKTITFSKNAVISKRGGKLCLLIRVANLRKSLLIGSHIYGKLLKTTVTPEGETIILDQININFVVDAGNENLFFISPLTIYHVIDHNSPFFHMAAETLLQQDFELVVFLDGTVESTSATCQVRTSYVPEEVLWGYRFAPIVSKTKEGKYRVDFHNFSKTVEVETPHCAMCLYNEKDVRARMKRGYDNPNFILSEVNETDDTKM
ROMK retest: ROMK channel modulator hit retest, confirmation, cell-based, thallium flux, duplicate, resupplied hits. AID 1917, 2009. 3,000 compounds, 54% hits. shares compounds with ROMK primary. normalized thallium flux (F/F0 slope) at 10 µM. fluorescence ratio; stronger effect = lower value;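 active = Flux at 10 µM at least 3 SD below or above vehicle control mean in one or both replicates; inconclusive = no clear call, values can overlap the other calls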
Large screens that a line does not name were inactive (follow-up assays come after a bar, where shown).

CC(=O)c1ccc(N2CCN(C(=O)c3cc4c(-c5ccccc5F)nn(C)c4s3)CC2)cc1	none (no result: KCC2 mod, ROMK primary) | ROMK retest 0.062
O=[N+]([O-])c1ccc(N2CCN(C(=S)c3cccc([N+](=O)[O-])c3)CC2)cc1	ROMK primary -3.1 (no result: Measles CPE, Arbovirus anti) | ROMK retest 0.065
COc1cccc(C2C3=C(N=c4s/c(=C\c5ccccc5O)c(=O)n42)c2ccccc2CC3)c1OC (stereo unspecified)	none (no result: Measles CPE)
CCOC(=O)C1(Cc2ccccc2)CCN(Cc2cn[nH]c2-c2ccccc2)CC1	ROMK primary -2.5 (no result: Measles CPE) | ROMK retest 0.056
COc1ccc(C(=O)NCC(=O)N/N=C/c2cn[nH]c2-c2ccccc2)cc1	none (no result: Measles CPE)
O=C(COc1ccccc1)Nc1nnc(-c2ccccc2)o1	none (no result: ROMK primary)
CCOC(=O)c1ccccc1NC(=S)N1CCN(C2CCCCC2)CC1	none (no result: Measles CPE)
Cc1ccc(C)n1-c1nccc(-c2cccs2)n1	none (no result: HSV replic up, ROMK primary)
COc1ccc(-c2cc(C(=O)O)c3ccccc3n2)c(OC)c1	none
COc1ccc(C(=O)NCc2nnc(SCC(=O)N3CCC(C)CC3)o2)cc1	none (no result: Measles CPE)
c1ccc(-c2csc(NNC3=NCCCCC3)n2)cc1	none
COC(=O)c1ccc2c(=O)n(CCCCCC(=O)N3CCN(c4ccccc4)CC3)c(=O)[nH]c2c1	none (no result: ROMK primary) | ROMK retest inactive
c1ccc2nc3c(cc2c1)CCCCC3	none (no result: Measles CPE, Arbovirus anti, ROMK primary) | ROMK retest inactive
CCOc1ccc(C(CC(=O)O)n2cnnn2)cc1 (stereo unspecified)	none (no result: Measles CPE)
O=C(N/N=C/c1ccc([N+](=O)[O-])s1)c1ccncc1	none (no result: ROMK primary)
O=c1c(Cl)c(O)c2cccc3c4ccccc4n1c23	none | ROMK retest inactive
CCN1C(=O)c2cccc3c(S(=O)(=O)Nc4ccncc4)ccc1c23	ROMK primary 2.3 | ROMK retest inactive
CC1(CCc2ccccc2)NC(=S)N(c2ccc(Cl)cc2)N1 (stereo unspecified)	none (no result: HSV replic up)
CCSC1=N/C(=C\C=C2/Oc3ccccc3N2CC)C(=O)S1	HSV replic up inconclusive (no result: Measles CPE, Arbovirus anti, ROMK primary)
Cc1cccc(NC(=S)N(CCCN2CCOCC2)C(C)c2cc3ccccc3o2)c1C (stereo unspecified)	none (no result: Measles CPE)
Cc1ccc2ncnc(Oc3ncccc3NC(=O)C(C)(C)C)c2c1	none (no result: Measles CPE, Arbovirus anti, KCC2 mod, ROMK primary)
N#C/C(=C\C1CC=CCC1)c1nc2ccccc2[nH]1 (stereo unspecified)	ROMK primary -7 | ROMK retest 0.045
O=C(CN1CCN(Cc2ccccc2Cl)C1=O)NC1CCCCCCC1	ROMK primary -2.6 (no result: KCC2 mod) | ROMK retest 0.057
CNC(=S)N(Cc1ccccc1)Cc1cccnc1	ROMK primary -12 (no result: Measles CPE, Arbovirus anti) | ROMK retest inactive
C=C1CCN(c2ccc(C(=O)NCCC)cc2[N+](=O)[O-])CC1	none (no result: Measles CPE, Arbovirus anti, KCC2 mod, ROMK primary)
Cc1cc(/C=C2\SC(=Nc3ccc(F)cc3)NC2=O)c(C)n1-c1ccc(S(N)(=O)=O)cc1	ROMK primary 3.3 | ROMK retest inactive
O=C(Nc1cccc(-c2cn3cccnc3n2)c1)c1ccc2c(c1)OCO2	none (no result: ROMK primary) | ROMK retest inactive
CCOC(=O)C1=C(N)OC2=C(C(=O)CC(C)(C)C2)C1c1cc(CSc2nnnn2C)cs1 (stereo unspecified)	ROMK primary -4.1 (no result: Measles CPE) | ROMK retest inconclusive
O=C(Cc1cccs1)N(CC1CCCO1)C1(C(=O)NC2CCCC2)CCCCC1 (stereo unspecified)	ROMK primary -1.8 (no result: Measles CPE) | ROMK retest inconclusive
Cc1[nH]c2ccccc2c1CCNC(=O)c1c(N)no[n+]1[O-]	none (no result: Measles CPE)
COc1cccc(-c2nc(=S)c3c(o2)CCCC3)c1	none (no result: Measles CPE)
CC(C)c1ccc(-n2c(-c3ccccc3)c[n+]3c2CCc2ccccc2-3)cc1	ROMK primary -6 (no result: Measles CPE) | ROMK retest 0.041
COc1ccc(C)cc1NC(=O)CN(c1ccc(F)cc1)S(C)(=O)=O	none (no result: ROMK primary)
Nc1ccccc1CNc1nc(NCCO)nc2c1ncn2CCN1CCOCC1	none (no result: Measles CPE, Arbovirus anti, ROMK primary)
C/C(=N/NC(=O)CNc1ccc(Cl)cc1C)c1ccc(C)cc1	ROMK primary 12 (no result: Measles CPE) | ROMK retest inactive
COCCN1CCC(CNCc2cn(-c3cc(C)ccc3C)nc2-c2ccccc2)C1 (stereo unspecified)	none (no result: Measles CPE)
CC1(C)[C@@H](O)CC[C@]2(C)C3C(O)C=C4[C@H]5C[C@@](C)(C(=O)O)CC[C@]5(C)CC[C@]4(C)[C@]3(C)CC[C@@H]12 (stereo partly specified)	none (no result: Measles CPE, Arbovirus anti, ROMK primary) | ROMK retest inactive

Screening results (PubChem BioAssay)
